Compound activity as filed in PubChem BioAssay.
PolyA inh: yeast polyadenylation inhibition; S. cerevisiae SKY197-pL101 polyadenylation reporter, beta-gal luminescence; efflux-impaired pdr1/pdr3 knockout yeast; score 100 = 6 SD above DMSO; AID 1875; activity score, % at 12 µM; hit rate 0.02% among 300,000;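 active = lowest replicate activity score at least 50, where 100 means six control SD above control mean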;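 also: yeast exposed to compound for 9 h at 30 °C; higher score means more reporter readthrough which indicates perturbed polyadenylation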
MOR-DOR ag-1: OPRM1-OPRD1 heterodimerization agonism | cells, luminescence | AID 504326 | hit rate 0.3% among 340,000 | P35372+P41143 | activation, % at 9.3 µM;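 also: 0% = vehicle-treated cells and 100% = reference agonist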
HTR5A ag: activates human HTR5A in OPRM1-OPRD1 agonist counter-screen; AID 504692; HTR5A agonist assay, luminescence, cell-based; activation, % at 9.3 µM; P47898; hit rate 0.61% among 340,000; in the data active = activation mostly above about 9.5%, no sharp cut-off; inactive = mostly below about 7.6%;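 also: 0% = cells with vehicle only and 100% = reference agonist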
OPRM1-OPRD1 inv: mu-delta opioid heterodimer inverse agonism | cell-based MOR-DOR heterodimer luminescence | inhibition, % at 9.3 µM | hit rate 0.21% among 340,000; in the data active = inhibition above about 22%, passing the limit was not always enough;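 also: 0% = cells with DMSO and 100% = wells without cells with DMSO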
HTR5A inv ag: HTR5A inverse agonism, opioid heterodimer counter-screen; P47898; HTR5A cell line, luminescence; inhibition, % at 9.3 µM; hit rate 0.083% among 340,000; in the data active = inhibition mostly above about 23%, no sharp cut-off; inactive = mostly below about 18%;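 also: 0% = cells with DMSO and 100% = no-cell wells with DMSO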
NALP1 inh: blocks the NALP1 inflammasome reconstituted in yeast; S. cerevisiae NALP1/ASC/caspase-1 growth, X-gal OD620, 72 h; inhibition, % at 10 µM; hit rate 0.61% among 280,000; AID 2071; in the data active = inhibition mostly above about 24%, no sharp cut-off; inactive = mostly below about 32%
MOR-DOR ag-2: counter-screen for HTR5A agonists: OPRM1-OPRD1 heterodimerization agonism; shares compounds with HTR5A ag; U2OS counter-screen cells, complementation luminescence, 3 h; activation, % at 9.3 µM; hit rate 13% among 800
HTR5A ag conf: HTR5A (human) agonism, confirmation; shares compounds with HTR5A ag; HTR5A agonist cell assay, luminescence; activation, % at 9.3 µM; hit rate 17% among 800; in the data active = activation above about 17%;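 also: 0% = cells with vehicle only and 100% = full reference agonist response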
* hit, by the source's call; · = no result given; ! = not active in a repeat. Sampled rows, rich in hits. Any-hit rate of the full collection: about 1.6%. Rule as the data show it, unless noted: active = activation above about 18%; inactive = the rest.

SMILES	PolyA inh	MOR-DOR ag-1	HTR5A ag	OPRM1-OPRD1 inv	HTR5A inv ag	NALP1 inh	MOR-DOR ag-2	HTR5A ag conf
CCOC(=O)c1c(C)oc2c1c(C=NCCO)c(O)c1ccccc12	3	9	17*	-48	-46	5	4	4
CCOC(=O)C(=CNc1cc(OC)ccc1-n1cccc1)C(=O)OCC	-10	3	16*	-13	-43	4	0	5
Cc1cccc2sc(NNC(=O)c3ccc(S(=O)(=O)N4CCCC(C)C4)cc3)nc12 (stereo unspecified)	-7	13	17*	-75	-42	19	8	3
CCN(CC(=O)Nc1ccc(NC(C)=O)cc1)C(=O)c1cccnc1Sc1ccc(C)c(C)c1	13	-3	2	13	-4	·	·	·
O=C(CN1CCN(Cc2ccc(F)cc2Cl)C1=O)NCCc1ccccc1	-5	-1	16*	5	-46	-15	9	3
CCOc1cc(C(=O)OCc2ccc([N+](=O)[O-])cc2)ccc1OCC(=O)N1CCOCC1	19	0	17*	0	-43	·	1	1
CCN(CC(=O)Nc1c(F)cccc1F)C(=O)COc1ccc2c(C)cc(=O)oc2c1	6	0	-2	0	6	-2	·	·
CC(C)(C)OC(=O)N[C@@H](C(=O)OC(C)(C)C)c1ccccc1	·	1	25*	-4	-68	·	6	5
COC(=O)c1cc(=O)n(Cc2ccc(F)cc2)c(=Nc2ccccc2)s1	3	-1	-1	4	10	·	·	·
CC(NC(=O)c1ccco1)c1ccc2c(c1)OCCO2 (stereo unspecified)	15	0	15*	0	-14	11	2	-3
CCN(CCCNC(=O)C1CCCN(S(=O)(=O)CC)C1)c1cccc(C)c1 (stereo unspecified)	9	3	-3	-16	-19	2	·	·
Cc1ccc2nc(C(Cl)(Cl)Cl)nc(N/N=C/c3ccc([N+](=O)[O-])cc3)c2c1	·	-2	2	10	-7	·	·	·
CCCOc1ccccc1/C=C1\SC(N2CCCCC2)=NC1=O	-9	-1	16*	3	-61	18	0	24*
O=C1N[C@@H](Cc2ccccc2)C(=O)N2[C@H]1C[C@]1(Br)c3ccccc3N(S(=O)(=O)c3ccc(F)cc3)[C@H]21	6	-4	4	18	-26	·	·	·
COc1ccc(-c2c(-c3ccsc3)oc(=O)c3cc(OC)c(OC)cc23)cc1	·	1	23*	-6	-61	·	3	1
COc1ccc(OCCN(C)Cc2ccccc2)cc1	11	-2	3	13	-10	30	·	·
CC(OC(=O)c1ccco1)C(=O)Nc1ccc(C(F)(F)F)cc1 (stereo unspecified)	·	-1	20*	5	-49	·	3	-4
O=C1c2ccccc2C(=O)N1CCc1c[nH]c2ccc(O)cc12	-4	-2	24*	9	-100	7	3	5
Cc1cc(C)n2nc(CC(=O)NNC(=O)COc3ccccc3)nc2n1	4	-3	-1	14	16	0	·	·
Cc1cccc(-n2ccc(=O)c(C(=O)Nc3ccc(S(=O)(=O)Nc4nccc(C)n4)cc3)n2)c1	1	-4	1	20	-30	15	·	·
CCC(C(=O)Nc1ncn[nH]1)(C(F)(F)F)C(F)(F)F	7	-1	18*	4	-12	12	0	1
O=C(NCc1cccs1)C1CCCN(C(=O)Nc2ccccc2)C1 (stereo unspecified)	1	-1	2	6	5	13	·	·
CCc1ccc(-c2cc(C(=O)Nc3ccc(S(=O)(=O)NC(C)=O)cc3)c3ccccc3n2)cc1	8	-2	21*	12	-51	13	10	-3
COc1cc(OC)cc(C(=O)N2CCCC(Nc3ccc(F)cc3)C2)c1 (stereo unspecified)	5	-2	3	11	-7	0	·	·
Cc1cc(C(F)F)nn1CC(=O)N1CCSCC1	-12	-2	16*	10	6	3	1	0
